Anesthetic bind – binds horse apoferritin like a general anesthetic. P02791. apoferritin/1-aminoanthracene competitive binding, fluorescence. Potency, µM (doses to about 77.5 µM), without a hit: top-dose activity change, negative = displacement, hits mostly inhibitors. actives 0.074% (n = 350,000); also: potency is read from the fitted curve at half-maximal effect; % is scaled to controls: 0 for no effect and ±100 for the full control effect; nearly all actives have a fitted effect of over 20% in size
Target sequence (P02791 2-175 limits assumed): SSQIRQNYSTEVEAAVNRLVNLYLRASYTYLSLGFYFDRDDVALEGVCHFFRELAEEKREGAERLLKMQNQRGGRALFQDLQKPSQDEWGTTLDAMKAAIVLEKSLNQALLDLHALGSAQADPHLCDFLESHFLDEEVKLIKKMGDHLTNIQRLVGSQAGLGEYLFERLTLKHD
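Apoferritin-based anesthetic binding model; compound displacement of fluorescent 1-AMA measured as endpoint fluorescence after 10 minutes at room temperature, scaled to free-ligand and complex controls.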
Giardia kill – kills Giardia lamblia | Giardia lamblia trophozoite viability | activity change, % at 7.66 µM, hits read low | actives 0.15% (n = 340,000) | AID 540267; in the data active = activity change below about -80%; inconclusive = between about -30% and that limit;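 also: parasites exposed to compound for two days anaerobically before the ATP read; % is scaled to controls: 0 for no effect and ±100 for the full control effect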
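Giardia trophozoites, 100 cells per well, were exposed to compounds for 48 hrs at 37 deg C under anaerobic conditions; viability was then read as ATP content by bioluminescence after 15-30 min at room temperature.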
Nrf2 inh – inhibitors of Nrf2 signaling | A549 ARE-Fluc reporter, luciferase luminescence, 18-24 h | Potency, µM (top dose mostly 46 µM), for inactives: at the top dose activity change, negative = inhibition, actives largely listed as inhibitors | actives 2.1% (n = 360,000) | AID 504444; also: potency is read from the fitted curve at half-maximal effect; % is scaled to controls: 0 for no effect and ±100 for the full control effect; nearly all actives have a fitted effect of over 60% in size
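Reporter: ARE-Fluc in A549. Exposure: 18-24 h, 37 °C, 5% CO2, 5% FBS OPTI-MEM. Readouts: fluorescent cytotoxicity (CellTiter-Fluor), then luminescent Nrf2 signal after BugLite.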
A549 tox – A549 cytotoxicity, counter-screen for Nrf2 inhibitors; A549 ARE-Fluc cells, CellTiter-Fluor viability, 18-24 h; AID 504648; Potency, µM (top dose mostly 46 µM), without a hit: top-dose activity change, negative = cytotoxicity, most hits filed as inhibitors; actives 0.16% (n = 390,000); also: potency is read from the fitted curve at half-maximal effect; % is scaled to controls: 0 for no effect and ±100 for the full control effect
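Cytotoxicity counterscreen: CellTiter-Fluor fluorescence was measured in A549 ARE_Fluc cells after 18-24 h of compound exposure in a concentration series. The subsequent BugLite luminescent read reports ARE-luciferase activity.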
IDH1 R132H inh – inhibitors of human mutant IDH1 R132H; O75874; IDH1-R132H enzyme, NADPH consumption, diaphorase/resazurin fluorescence; Potency, µM (titrated, usually from 76.6 µM), for inactives: at the top dose activity change, negative = inhibition, hits mostly inhibitors; actives 0.093% (n = 390,000); also: potency is read from the fitted curve at half-maximal effect; % is scaled to controls: 0 for no effect and ±100 for the full control effect; nearly all actives have a fitted effect of over 65% in size
Target sequence (O75874 whole entry R132H, stated change not applied): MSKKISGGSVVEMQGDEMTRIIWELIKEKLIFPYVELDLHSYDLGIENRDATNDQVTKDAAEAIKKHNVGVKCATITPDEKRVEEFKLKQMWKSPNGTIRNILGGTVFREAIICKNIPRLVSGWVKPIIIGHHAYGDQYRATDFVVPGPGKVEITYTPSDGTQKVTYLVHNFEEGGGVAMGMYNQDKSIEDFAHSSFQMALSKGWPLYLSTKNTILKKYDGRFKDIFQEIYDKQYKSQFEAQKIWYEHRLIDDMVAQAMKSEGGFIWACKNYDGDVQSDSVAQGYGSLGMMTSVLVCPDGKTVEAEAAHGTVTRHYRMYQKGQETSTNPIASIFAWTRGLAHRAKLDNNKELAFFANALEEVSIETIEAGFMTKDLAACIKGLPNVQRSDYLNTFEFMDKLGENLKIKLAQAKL
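IDH1-R132H (0.5 ug/mL dispensed) in pH 7.5 Tris buffer was preincubated 30 min with compound, then given a substrate mix of 0.016 mM NADPH and 2 mM alpha-KG for 80 min at room temperature; remaining NADPH was read by diaphorase/resazurin fluorescence.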
Nrf2 activator – Nrf2 pathway activation; AREc32 ARE-luciferase reporter (MCF7-derived line), luminescence, 24 h; Potency, µM (top dose mostly 46.1 µM), for inactives: top-dose activation, usual class: activators; actives 0.31% (n = 410,000); AID 624171; also: potency is read from the fitted curve at half-maximal effect; % of control where 0% means no effect; nearly all actives have a fitted effect of over 65% in size
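Luciferase luminescence (Steady-Glo, 30 min at room temperature) served as the read-out of ARE activation in AREc32 cells treated with compounds for 24 hr at 37 deg C.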
Active calls of the source: *; ? = inconclusive; nt = no result shown; [ ] = dose if it differs, or a comment. Shown are actives, neighbours in structure and some others; about 2.3% of the full set was active somewhere. Unless noted, calls follow the shape of the dose curve; as a rule, active = well fitted curve in the direction sought with a large enough effect; inconclusive = small, poorly fitted or top-dose-only effect, or another doubt; inactive = no such curve, though single readings can be large; an effect the other way counts as inactive or inconclusive.

SMILES	Anesthetic bind	Giardia kill	Nrf2 inh	A549 tox	IDH1 R132H inh	Nrf2 activator
COc1cccc(Cn2ncc3c4sc(C)cc4n(C)c3c2=O)c1	nt	nt	-19.9%	-3.0%	nt	nt
CC1CCCCN1C(=O)COC(=O)c1ccc(S(C)(=O)=O)c([N+](=O)[O-])c1 (configuration not stated)	nt	-11.7	-3.0%	-4.6%	nt	nt
CCC(COC)Oc1cc(NCc2ccccc2)c2ncn(C(C)C)c2c1 (configuration not stated)	nt	?	18.4µM*	?	27.1%	-5.0%
Cc1ccc(S(=O)(=O)N2CCN(c3ccc(C(F)(F)F)cc3[N+](=O)[O-])CC2)cc1	-18.5%	6.7	16.4µM*	-19.8%	2.4%	0.5%
O=C(NCc1cn2ccccc2n1)c1ccccc1	-6.7%	-6.6	20.1%	1.1%	-4.8%	2.5%
Cc1occc1-c1nnc(-c2cc([N+](=O)[O-])cc([N+](=O)[O-])c2)o1	22.4µM*	-21.7	?	4.4%	-1.2%	28.8%
COc1ccc(NC(=O)CSc2ccc3ccccc3c2)cc1S(=O)(=O)N1CCCCC1	1.6%	10.7	7.31µM*	-13.0%	-4.7%	2.7%
COc1cccc(C(=O)Nc2nc(-c3ccc(S(=O)(=O)N4CCOCC4)cc3)cs2)c1	3.3%	-6.4	13µM*	-18.4%	-1.2%	0.5%
COc1ccc(C(C(=O)NC(C)(C)C)N(C[C@H]2CC[C@@H]([C@@H]3CC[C@H](CO)O3)O2)C(=O)c2ccccc2)cc1 (some centres not stated)	nt	2.5	7.5%	-3.5%	-1.9%	-0.9%
NC(=S)NN=C1CSSC1	nt	nt	nt	nt	8.6%	10µM*
COC(=O)C1=C(C(=O)OC)[C@@H]2N(Cc3ccccc3)c3ccccc3[C@@]23C[C@@H](C(=O)OC)N(C(=O)c2cc(C)oc2C)C3=N1	nt	6.3	23.1µM*	-15.7%	12.0%	-1.6%
O=S(=O)(NCC1CCN(c2ccc(S(=O)(=O)N3CCOCC3)cc2)CC1)c1ccc(F)cc1	9.3%	-8.0	20.6µM*	?	3.6%	0.7%
Cc1ccc(C)c(NC(=S)NC(NC(=O)Cc2cccc3ccccc23)C(Cl)(Cl)Cl)c1 (configuration not stated)	-10.4%	-17.1	20.6µM*	20.6µM*	5.2%	24.6%
CN(C)c1nc(SCCOC(=O)c2ccccc2)nc(N(C)C)n1	2.9%	7.5	2.2%	0.7%	0.0%	-0.2%
COc1ccc(C(=O)Nc2ccc3ncccc3c2)cc1	0.0%	?	?	1.3%	10.7%	-2.1%
CCOC(=O)c1cc(C)n(CC2CCC(C(=O)Nc3ccc(OCC)cc3)CC2)c1C (configuration not stated)	1.6%	nt	?	-7.0%	6.2%	0.7%
CCOC(=O)c1c(C)[nH]c(C(=O)OCC(=O)Nc2sccc2C(N)=O)c1C	nt	-4.8	8.2µM*	?	1.4%	-0.5%
CCCCN(CC)C(=O)CCn1c(=O)c2cccn2c2cccnc21	-4.6%	nt	28.6%	6.0%	-4.1%	4.9%
O=C(Nc1ccccc1)NN(C(=O)CCl)c1ccccc1	-0.1%	10.9	20.6µM*	?	-7.3%	?
O=C(NC(=S)Nc1ccccc1N1CCCC1)c1ccco1	-4.0%	-22.3	3.7%	2.0%	9.9%	14.1µM*
O=C1NC[C@H](Cc2ccc(O)cc2)N(C[C@@H]2CCCN2C[C@H](Cc2ccc(O)cc2)N2C[C@H](Cc3ccccc3)N(CC3CCCCCC3)C(=O)C2=O)C1=O	nt	nt	nt	nt	nt	-0.6%
Cc1nn(-c2ccc(Cl)cc2)c(=O)c2ccccc12	-19.1%	2.0	?	9.1%	1.1%	20.3%
Cc1cccc(-n2ncc3c2CCCC3NC(=O)CCc2cccnc2)c1C (configuration not stated)	-3.6%	0.7	7.31µM*	-4.2%	-2.3%	-0.7%
Cc1sc2ncnc(N3CCC(C(=O)N(C)CC(=O)Nc4ccc(Cl)c(C(F)(F)F)c4)CC3)c2c1C	nt	-9.2	10.3µM*	?	3.5%	-0.5%
CCN1C(=O)/C(=C\C=C2/C=CC=CN2CC)SC1=S	-17.5%	11.1	?	14.6µM*	8.8%	0.2%
SMILES	Anesthetic bind	Giardia kill	Nrf2 inh	A549 tox	IDH1 R132H inh	Nrf2 activator
O=C(COc1ccccc1)N1CCN(c2ncccn2)CC1	0.6%	-1.3	-1.7%	0.1%	-4.9%	1.2%
COc1cccc(OCCSc2nc3ccccc3n2CC(=O)N2CCOCC2)c1	-20.4%	nt	?	-5.6%	-2.1%	-0.2%
COC(=O)c1ccc(NS(=O)(=O)c2cc3c4c(c2)CCN4C(=O)CC3)cc1	nt	33.2	-15.3%	-0.6%	-6.0%	0.0%
O=C(Nc1ccc(S(=O)(=O)N2CCCCC2)cc1)c1ccc(CN2CCc3ccccc3C2)cc1	?	0.1	0.326µM*	-19.0%	-7.3%	0.4%
CC(Oc1ccccc1)C(=O)Nc1ccccc1C(=O)OCc1cc(=O)n2nc(C3CC3)sc2n1 (configuration not stated)	52.2%	nt	nt	12.8%	-3.9%	1.8%
O=S1(=O)C=C(SCc2cccc(Cl)c2)Nc2ccccc21	?	-3.9	20.6µM*	0.1%	-2.3%	-1.0%
Cc1cccc(NC(=O)c2c(C)cc(C)nc2SCC(=O)c2ccccc2)c1	-17.5%	nt	-3.6%	-7.6%	-7.2%	7.7%
O=C(COc1ccc2ccccc2c1)Nc1ccc(Cc2ccncc2)cc1	-12.6%	-8.3	14.6µM*	-26.9%	4.4%	-0.1%
Cc1csc(CNc2ncnc3cc(-c4ccc5c(c4)OCO5)ccc23)n1	nt	nt	-5.0%	-7.6%	nt	nt
Cc1ccc(Cl)cc1NC(=O)Cn1c(=O)n(C(C)C)c(=O)c2oc3ccccc3c21	0.7%	nt	-1.9%	7.7%	-1.5%	-0.4%
CCOC(=O)c1cccc(NC(=O)CCS(=O)(=O)c2ccc3c(c2)CCN3C(=O)CC)c1	-4.4%	nt	0.1%	-1.4%	21.4%	8.8%
COc1cccc(C2CC(c3ccc(Br)cc3)=NN2C(=O)c2ccncc2)c1OC (configuration not stated)	-17.9%	-6.9	18.4µM*	-15.1%	-19.2%	3.4%
Cc1nonc1C(=O)N/N=C/c1ccc([N+](=O)[O-])o1	-4.3%	-16.4	8.7%	-10.3%	6.7%	?
S=C1NC2=C(CCCC2=C2SCCCS2)C(c2ccccc2)N1 (configuration not stated)	-18.6%	-19.8	1.7%	13.6%	7.3%	16.9%
Cc1n[nH]c(C)c1S(=O)(=O)N(CC(=O)Nc1ccc(C(F)(F)F)cc1)c1ccc(C(C)C)cc1	-6.5%	nt	?	-24.9%	?	-4.4%
Cc1ccc(C(=O)Nc2ccc(N3CCN(C(=O)c4cccs4)CC3)cc2)c(Cl)c1	-18.6%	8.8	23.1µM*	-12.4%	-3.2%	0.1%
CN1CCN(CC(=O)Nc2sc3c(c2C(=O)Nc2ccccc2)CCCC3)CC1	-7.6%	3.1	11.8%	-12.1%	-5.1%	-0.3%
Cc1cccc(Nc2cc(C)nc3ccccc23)c1	-11.3%	-6.0	?	?	-0.4%	9.9%
CCn1c(C)nc2cc(C(=O)n3cc(C(=O)c4cc(F)ccc4O)cn3)ccc21	-9.0%	nt	nt	nt	nt	nt
